{"source": "PubChem BioAssay AID1038", "about": "(National Center for Advancing Translational Sciences (NCATS), 2008)", "assay": "Normal 1 Cell Viability Secondary Assay for qHTS Assay for Epigenetic Modulators", "conditions": "Normal 1 bronchial epithelial viability, MTS, 4 d", "from_the_text": "NIH Molecular Libraries Screening Centers Network [MLSCN] NIH Chemical Genomics Center [NCGC] MLSCN Grant: 1 X01 MH079860-01 Assay Provider: Elisabeth D. Martinez, University of Texas SW Medical Center NCGC Assay Overview: This secondary assay characterizes selected actives identified in the qHTS of the Locus Derepression (LDR) assay (PubChem AID 597). The LDR assay detects the derepression of a GFP reporter that is stably integrated in a region of the genome of murine c127i mammary cells that is presumably silenced. Compounds that cause derepression of the locus to express GFP are identified by enumerating GFP positive cells using a laser-scanning microplate cytometer. […] Normal 1 cell viability was measured using Cell Titer 96 AQueous One (Promega), an assay which detects the ability of metabolically active cells to reduce a tetrazolium salt substrate (MTS), into a soluble formazan product that can be measured by colorimetry.\nNCGC Assay Protocol Summary Normal 1 cells were plated in 96-well flat bottom tissue culture dishes (Corning) and grown overnight at 37 C and 5% CO2, then treated with compounds, incubated 4 days, and assayed for viability using the Cell Titer 96 AQueous One kit (Promega) according to the manufacturer's protocol. Absorbance at 490 nm and 650 nm (reference) was measured by a Spectra Max (Molecular Devices). […]", "note": "Results filed as inconclusive are left out. The source made the active and inactive calls. Calls follow the shape of the full dose curve."}
{"smiles": "CN1CSC(=S)N(C)C1", "values": [{"measurement": "outcome", "value": "inactive"}]}
